Data on 56 compounds can be found in PubChem BioAssay AID1851 (National Center for Advancing Translational Sciences (NCATS), 2009).

Each structure is given as a SMILES string. Values joined by “and” are separate entries in the source; they are usually repeats but may differ in a detail not shown here. Equal entries are not always repeated. In all, about 16,000 compounds went through this assay and about 4,000 (25%) were called active. Roughly 26% stayed inconclusive and do not appear here. Not all results are given here. A number with no mark means an inactive call. Calls follow the shape of the dose curve; as a rule, active = well fitted curve in the direction sought with a large enough effect; inconclusive = small, poorly fitted or top-dose-only effect, or effect the other way; inactive = no such curve, though single readings can be large or run the other way.
% is scaled to controls: 0 for no effect and ±100 for the full control effect.

This assay deals with Cytochrome P450 2C9 (Homo sapiens) (UniProt P11712). Description: Cytochrome panel assay with activity outcomes. To be noted: recombinant CYP, pro-luciferin dealkylation, luminescence, p450-cyp2c9; series mostly up to 57.1 µM; activity, negative = inhibition: at the top concentration.
Sequence of Cytochrome P450 2C9 (Homo sapiens) (P11712 whole entry, looked up): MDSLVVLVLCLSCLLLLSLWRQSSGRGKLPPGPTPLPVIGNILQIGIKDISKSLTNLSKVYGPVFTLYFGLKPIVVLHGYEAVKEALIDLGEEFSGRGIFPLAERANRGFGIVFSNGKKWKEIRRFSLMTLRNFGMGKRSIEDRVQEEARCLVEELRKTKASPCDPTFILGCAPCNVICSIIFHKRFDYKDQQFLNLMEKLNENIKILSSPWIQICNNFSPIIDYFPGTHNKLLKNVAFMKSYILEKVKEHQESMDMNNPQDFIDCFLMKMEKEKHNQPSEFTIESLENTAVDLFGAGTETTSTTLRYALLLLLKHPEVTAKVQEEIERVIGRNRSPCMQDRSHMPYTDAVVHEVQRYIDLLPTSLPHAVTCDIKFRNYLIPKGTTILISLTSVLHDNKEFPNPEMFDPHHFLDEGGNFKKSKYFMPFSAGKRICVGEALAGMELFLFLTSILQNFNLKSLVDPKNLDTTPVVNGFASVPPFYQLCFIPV
For the compound `N#CC(CC(=O)O)=C(c1ccccc1)c1ccccc1`, the activity, negative = inhibition is -16.4% [at 11.4 µM].

Regarding `CCN1C(=O)[C@H]2[C@H]3[C@H](O)[C@H](O)C/C(=N/OCC(C)C)[C@@H]3CC[C@@H]2C1=O`, the “activity, negative = inhibition” value was 28.3% [at 11.4 µM].

With `NC(N)=NC[C@@H]1CCCCCCN1`, the activity, negative = inhibition is 3.41% [at 11.4 µM].

In the case of `CCOC(=O)CC(NC(=O)c1ccc(C)cc1)c1ccc(C)cc1` (stereo unspecified), the AC50 – broadly, the concentration at which the activity in the assay is half-maximal – is 15.8 µM (active).

For the compound `Cc1cc2cc3c(C)cc(=O)oc3c(C)c2o1`, the activity, negative = inhibition is -0.447% [at 25.6 µM].

On to `CC(=O)NCCNc1nc(-c2ccc(C(=O)N(C)C)cc2)nc2ccccc12`, for which the activity, negative = inhibition was 6.97% [at 2.29 µM].

`c1ccc(Oc2cc(-c3ccccc3)ncn2)cc1`: the AC50 was 20 µM (active).

Regarding `COc1ccc(C2(C(=O)N3CCOCC3)CCCC2)cc1`, the “activity, negative = inhibition” value is -17.7%.

`Cc1nc(C(=O)Nc2ccc(Cl)cc2Cl)nn1-c1cc(OC(C)C)c(Cl)cc1Cl`: the AC50 was 2.51 µM (active).

On to `COc1ccc(-n2c(=O)cnc3cnc(N(C)C)nc32)cc1`, for which the “activity, negative = inhibition” value is -5.06%.

In the case of `O=C(O)/C=C\C(=O)NCc1ccccc1`, the “activity, negative = inhibition” value was 3.41%.

For the compound `O=c1n(-c2ccccc2)c(=O)n2n1CC[C@H]1/C(=N\OC[C@@H](O)COCc3ccco3)[C@H]3O[C@@H]3[C@@H](O)[C@@H]12`, the activity, negative = inhibition was 19.1% [at 11.4 µM] and 17% [at 11.4 µM].

For `Cc1ccc2nc(N/N=C\c3cccc(C)n3)cc(C)c2c1`, the activity, negative = inhibition is 7.2% [at 11.4 µM].

As for `CN1CCN(c2ncc3nc(-c4cccs4)c(=O)n(-c4ccccc4)c3n2)CC1`, the “activity, negative = inhibition” value is -2.31%.

Turning to `CN1CCCN(C)C1c1cc([N+](=O)[O-])ccc1O`, the “activity, negative = inhibition” value was -15.9% [at 11.4 µM].

Turning to `COc1ccc(CCNC(=O)Cn2cnc3c2c(=O)n(C)c(=O)n3C)cc1OC`, the “activity, negative = inhibition” value is -21%.

For the compound `COc1ccc(Oc2ncc3nc(-c4cccs4)c(=O)n(-c4ccccc4)c3n2)cc1`, the “activity, negative = inhibition” value is -29.6%.

As for `O=C1Nc2ccccc2Nc2ncccc21`, the “activity, negative = inhibition” value is -14.8%.

As to `Cc1ccc(-c2nc3ncccn3c2NC(=O)C2CC2)cc1`, the “activity, negative = inhibition” value is 6.9%.

As to `O=C(c1cccc(F)c1)N1CCC2(CC1)CCN(c1ccccc1)CC2`, the “activity, negative = inhibition” value was -28.2%.

As to `CC(c1ccc(Cl)cc1)n1c(-c2ccc3ccccc3n2)n[nH]c1=S` (stereo unspecified), the AC50 is 2.51 µM (active).

On to `CC1CCN(CC[C@H]2CCCN2S(=O)(=O)c2cccc(O)c2)CC1`, for which the “activity, negative = inhibition” value was -3.33%.

In the case of `COc1ccc(C(=O)N2CCC3(CC2)CCN(c2ncccn2)CC3)cc1`, the “activity, negative = inhibition” value is -29.8%.

In the case of `COCCNc1nc(-c2ccc(N(C)C)cc2)nc2ccccc12`, the activity, negative = inhibition is 8.62% [at 2.29 µM].

`CC(C)c1ccc(N2C(=O)CC(Sc3nc4ccccc4o3)C2=O)cc1` (stereo unspecified): the AC50 was 2.24 µM (active).

Take `CC(=O)Nc1cc(C(F)(F)F)ccc1Oc1cccc(Br)c1`: the AC50 was 3.98 µM (active).

Turning to `O=C(COC(=O)c1cccnc1Nc1cccc(C(F)(F)F)c1)NCc1ccc2c(c1)OCO2`, the AC50 was 3.55 µM (active).

For the compound `COc1ccc(N2C(=O)CC(S/C(N)=N/N=C(\C)c3cccs3)C2=O)cc1` (stereo unspecified), the AC50 was 3.98 µM (active).

Regarding `COc1ccc(-n2c(-c3ccccc3)nc(=S)c3c2CCCC3)cc1`, the “activity, negative = inhibition” value is -24.3%.

As for `COCCn1c(=O)cnc2cnc(Nc3ccccc3)nc21`, the “activity, negative = inhibition” value is -24.6%.

Consider `CCOc1ccc(-n2ccnc2SCC(=O)Nc2nnc(CC)s2)cc1`, for which the AC50 was 12.6 µM (active).

`CC1(C)S[C@@H]2[C@H](NC(=O)[C@H](C(=O)O)c3ccsc3)C(=O)N2[C@H]1C(=O)O`: the activity, negative = inhibition is 27.8% [at 25.6 µM].

`CNCC[C@H](Oc1ccccc1C)c1ccccc1`: the “activity, negative = inhibition” value was -19.6%.

`CC(C)(C)c1cc(/C=C(\C#N)C(N)=S)cc(C(C)(C)C)c1O`: the AC50 was 0.1 µM (active).

As to `NC[C@](O)(CS(=O)(=O)O)c1ccc(Cl)cc1`, the “activity, negative = inhibition” value is 11.2%.

Regarding `O=S(=O)(C=C(c1ccccc1)c1ccccc1)c1ccccc1`, the AC50 was 7.08 µM (active).

Regarding `CO[C@@H]1COC(=O)C/C=C\[C@H](C)COC(=O)[C@H](Cc2ccccc2)NC(=O)C/C=C\[C@H]1C`, the activity, negative = inhibition is -22.5% [at 11.4 µM].

Take `Cc1ccc(NC(=O)NNC(=O)C2CC(c3cccnc3)=NO2)cc1` (stereo unspecified): the “activity, negative = inhibition” value was -11.6%.

Take `CCOc1ccc2c(ccc(/C=C\c3cc(C)c4cccnc4c3O)[n+]2C)c1`: the activity, negative = inhibition was 5.89% [at 11.4 µM].

Take `O=C(CSc1nc2ccccc2o1)NC(=O)NCc1ccccc1`: the AC50 was 7.08 µM (active).

`C[N+](C)(C)CCCCCNCC12CC3CC(CC(C3)C1)C2`: the “activity, negative = inhibition” value is -2.76%.

On to `CCCCCCN(CCCCCC)C(=O)Cc1c(-c2ccc(Cl)cc2)[nH]c2ccc(Cl)cc12`, for which the AC50 result was “inactive”.

Take `Cc1cc(OC(=O)c2ccccc2Cl)cc(=O)n1C`: the AC50 was 10 µM (active).

As for `COC(=O)Cc1cc(=O)n2[nH]c(C)c(-c3ccccc3)c2n1`, the “activity, negative = inhibition” value was 3.63%.

For `Oc1ccccc1C1Nc2cccc3cccc(c23)N1`, the AC50 is 8.91 µM (active).

Consider `COC(=O)c1c(C)oc2ccc(N(C(=O)c3ccncc3)S(=O)(=O)c3ccccc3)cc12`, for which the AC50 is 2.51 µM (active).

Regarding `Cc1cccc(CNc2cc(-c3ccccc3CN(C)C)ncn2)c1`, the “activity, negative = inhibition” value is -2.61% [at 2.29 µM].

As for `CC(/C=C1\N=C(SCc2ccccc2Cl)SC1=O)=C\c1ccccc1`, the AC50 is 1.58 µM (active).

Consider `COC(=O)N1CCC2(CC1)CN(C(c1ccccc1)c1ccccc1)C2`, for which the AC50 was 10 µM (active).

With `COc1ccc2[nH]cc(CCNc3ncncc3-c3ccccc3CN(C)C)c2c1`, the activity, negative = inhibition is 4.66% [at 2.29 µM].

Regarding `COc1cccc(-c2ccc3ncnc(NC4CCNCC4)c3c2)c1`, the activity, negative = inhibition was 19.4% [at 2.29 µM].

Take `COC(=O)c1cc(NC(=O)N2c3ccccc3Sc3ccccc32)cc(C(=O)OC)c1`: the AC50 was 3.55 µM (active).

Turning to `Cc1ccc(S(=O)(=O)N2CCCC(C(=O)NCCCN3CCCCC3C)C2)cc1` (stereo unspecified), the “activity, negative = inhibition” value was -9.5%.

Take `O=S(=O)(Nc1ccc(Cc2ccncc2)cc1)c1ccc(Br)cc1`: the AC50 was 0.0141 µM (active).

On to `COc1ccc2nc(NC(C)=O)sc2c1`, for which the “activity, negative = inhibition” value was -21.8%.

With `Cc1ccc(C(=O)N/N=C/c2ccc(S(=O)(=O)O)o2)c(Cl)c1`, the “activity, negative = inhibition” value was -29.6%.
